Screening results: PubChem, Sanford-Burnham Center for Chemical Genomics
In the library only some 4% were active in any assay of this set; here they are far more common.
TIM10 inh – growth inhibitors of isogenic TIM10 control yeast, primary screen, counter-screen for tim10-1 yeast inhibitor project, luminescence, uHTS. 1.4% of 330,000 active. AID 463195, 2010. S. cerevisiae TIM10 strain growth, BacTiter-Glo luminescence, 24 h. inhibition, % at 10 µM;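 active = inhibition of 40% or more at the single tested concentration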;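 note: wild-type TIM10 isogenic control strain grown at permissive 25 °C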
tim23-1 inh – growth inhibitors of tim23-1 mutant yeast, primary screen, luminescence, uHTS | S. cerevisiae tim23-1 growth, BacTiter-Glo luminescence, 24 h | inhibition, % at 20 µM | 1.3% of 330,000 active | AID 463212, 2010;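 active = growth inhibition of the mutant yeast at or above 50%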;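 note: temperature-sensitive mutant grown at 25 °C; plate controls were DMSO-treated mutant yeast for no effect and medium wells lacking yeast for full effect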
tim10-1 inh – growth inhibitors of tim10-1 mutant yeast, primary screen, luminescence, uHTS. S. cerevisiae tim10-1 ts strain growth, BacTiter-Glo, 24 h. inhibition, % at 20 µM. 2.2% of 330,000 active. AID 463190, 2010;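 active = inhibition of at least 40%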;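 note: mutant grown at 25 °C; 0% = DMSO wells with yeast and 100% = wells holding no yeast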
NALP3 yeast inh – NALP3 inflammasome inhibitors in reconstituted yeast, primary screen, luminescence, uHTS; Yeast reconstituted NLRP3/ASC/caspase-1, beta-gal luminescence, 24 h; inhibition, % at 10 µM; 0.39% of 330,000 active;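 active = inhibition of 50% or more; inactive = inhibition below 50%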;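 note: plate controls were induced DMSO wells for no effect and uninduced yeast grown without galactose for full effect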
NALP1 inh – NALP1 inflammasome inhibitors in reconstituted yeast, colorimetric, S. cerevisiae, triplicate retest | S. cerevisiae NALP1/ASC/caspase-1 growth, X-gal OD620, 72 h | inhibition, % at 10 µM | 0.61% of 280,000 active | AID 2071, 2009; in the data active = inhibition mostly above about 24%, no sharp cut-off; inactive = mostly below about 32%
tim23-1 confirm – tim23-1 mutant yeast growth inhibitors, confirmation, luminescence, single concentration. shares compounds with tim23-1 inh. S. cerevisiae tim23-1 growth, BacTiter-Glo luminescence, 24 h. inhibition, % at 20 µM. 83% of 4,400 active;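 active = inhibition above about 39% in either of two replicate wells at 20 µM, limit read from the data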;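 note: temperature-sensitive tim23-1 mutant grown at 25 °C; 0% = DMSO wells with yeast and 100% = medium wells without yeast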
Active calls of the source: *; nt = no result shown.

SMILES	TIM10 inh	tim23-1 inh	tim10-1 inh	NALP3 yeast inh	NALP1 inh	tim23-1 confirm
ClC(Cl)(Cl)c1nc2ccccc2n2nncc12	19	54*	32	25	37*	37
CC1CN(C(=S)Nc2ccc(SC(F)F)cc2)CC(C)O1 (centres undefined)	17	23	-1	-13	2	nt
O=C(NCCN1CCOCC1)c1ccc(Cl)c(S(=O)(=O)NCc2ccccc2)c1	-6	10	2	4	nt	nt
COc1ccc(OC)c(C(=O)c2coc3ccc(O)c(CN(C)C)c23)c1	-2	-5	-5	18	17	nt
CCc1ccc(C2CC(=O)NC(SCC(=O)OC(C)C)=C2C#N)cc1 (centres undefined)	12	55*	32	18	-6	57*
N#Cc1c(NC(=O)C2CC2)sc2c1CCCCC2	28	51*	35	14	26	44*
COc1ccc(N=C(C)C2=C(O)COC2=O)cc1	-15	96*	-11	17	-7	5
Cc1ccc(C)c(C(C)NC(=S)NCc2ccc(F)cc2)c1 (centres undefined)	-69	2	32	2	31	nt
Cc1nn(-c2ccc(F)cc2)c(C)c1NS(=O)(=O)c1ccc2ccccc2c1	20	66*	0	1	4	60*
C[C@@H]1C(c2ccc(F)cc2)=NN(c2ccccc2)[C@H]1C(=O)N1CCOC1=O	7	53*	34	nt	nt	34
N#Cc1c(-c2ccccc2)cc(-c2ccc(O)cc2)nc1N	-5	54*	9	22	4	57*
COc1ccccc1-c1cc(C(F)(F)F)nc(S(=O)(=O)CCCC(=O)O)n1	10	27	29	5	17	nt
CC(C)=NOc1nc(N(C)C)nc(N(C)C)n1	13	0	0	10	31	nt
Cc1ccccc1-c1ncc(CN2CCC(CO)(CCCc3ccccc3)CC2)cn1	-25	-17	-96	27	0	nt
C/C(=N\N(c1ccccc1)c1ccccc1)c1ccc(O)cc1	20	54*	-6	16	8	44*
COc1ccc(C2NC(=O)c3ccccc3N2)cc1OC (centres undefined)	10	11	22	-4	12	nt
COc1ccc(/C=C(\C#N)C(=O)NC2CCS(=O)(=O)C2)cc1OC (centres undefined)	-9	14	2	-20	28	nt
Cc1cc(C)c2oc(-c3cccc(N)c3)nc2c1	-25	64*	14	19	9	60*
Cc1ccc(S(=O)(=O)/C(C#N)=C/c2c(Oc3ccc(Cl)cc3)nc3c(C)cccn3c2=O)cc1	-12	50*	2	8	16	24
CCOC(=O)c1c(C)[nH]c(C(=O)NCCc2ccc(OC)c(OC)c2)c1C	-5	19	7	21	21	nt
COc1ccc(C(=O)N[C@H](C(=O)NCCc2ccc3c(c2)OCCO3)C(C)C)cc1	10	16	12	14	nt	nt
Cc1ccc(Nc2ncccc2C(=O)O)cc1C	2	-12	-8	6	19	nt
COc1ccc(N2CCN(C(=O)c3ccc(CS(=O)(=O)c4ccc(OC)cc4)o3)CC2)cc1	8	5	16	-2	-16	nt
Cc1cc2oc(=O)cc(-c3ccccc3)c2c(C)c1-c1ccc(O)cc1	2	61*	21	nt	nt	48*
COC(=O)N/N=C/c1ccc(-c2ccc(Cl)cc2Cl)o1	39	56*	35	49	14	50*
SMILES	TIM10 inh	tim23-1 inh	tim10-1 inh	NALP3 yeast inh	NALP1 inh	tim23-1 confirm
COc1ccc(S(=O)(=O)N2CCOC23CCN(S(=O)(=O)c2ccc(Cl)cc2)CC3)cc1	33	52*	36	-1	nt	42*
O=C(N/N=C/C=C\c1ccco1)c1cccs1	23	64*	9	18	-5	53*
Cc1ccc(C(=O)NC2=NCCS2)cc1Cl	15	55*	-21	22	-5	47*
Nc1nc(-c2ccc(-c3ccccc3)cc2)cs1	0	54*	27	29	8	69*
CCCc1nn(-c2ccccc2)c2c1C(c1cccs1)C(C#N)=C(N)O2 (centres undefined)	29	51*	36	8	5	44*
COc1cc(C(c2nnnn2C(C)(C)C)N2CCN(c3nc4ccccc4s3)CC2)ccc1O (centres undefined)	9	0	8	13	1	nt
Cc1ccc(NC(=O)Cn2cnc3cc([N+](=O)[O-])ccc3c2=O)c(Cl)c1	9	-10	-13	1	-1	nt
CC(C)c1nc(NCCO)c(C#N)c2c1CCCC2	30	54*	37	15	1	39*
CC(=O)n1cc(N(C(=O)CCl)c2ccc(C)cc2)c2ccccc21	22	69*	35	12	-1	36
COc1ccc(/C=N/NC(=O)Cc2ccc(Cl)cc2)cc1OC	31	-21	-12	4	-1	nt
Cc1cc(=O)n(C)c(=O)n1CCCCCCOc1ccc([N+](=O)[O-])cc1	-2	6	18	24	8	nt
O=C(CSc1ccccc1)N/N=C/c1ccccc1O	19	52*	25	25	16	55*
Cc1cc(Cl)ccc1OCC(=O)NCC(=O)N/N=C/c1ccco1	-31	-12	-9	12	28	nt
N#CC1=C(N)c2ccccc2CC12CCCCC2	20	51*	8	-8	-5	41*
Nn1c(SCC(=O)Nc2nccs2)nnc1C1CC1	1	5	-4	25	-2	nt
COc1ccc(N=Cc2c(O)ccc3ccccc23)cc1	19	57*	35	10	-18	57*
Cc1nn(-c2ccccc2)c(OC(=O)c2cccs2)c1S(=O)(=O)c1ccccc1	31	58*	29	3	36	51*
O=C(Nc1ccccc1CC[N+](=O)[O-])N1CCN(c2ccccc2)CC1	12	8	-8	13	-4	nt
Cc1ccccc1OCc1nc2ccccc2c(=O)n1NC(=O)c1ccco1	10	53*	20	9	-10	38
Cc1cc(C)cc(N(C(=O)CNC(=O)c2ccco2)C(C(=O)NC2CCCCC2)c2ccncc2)c1 (centres undefined)	15	5	-10	12	-13	nt
Cn1nc(-c2ccccc2F)c2cc(C(=O)Nc3ccc4c(c3)OCCO4)sc21	27	54*	38	16	1	55*
COc1ccccc1/C=N/NC(=O)NC12CC3CC(CC(C3)C1)C2	27	48	24	10	12	nt
COCCN=c1scc(-c2ccco2)n1/N=C/c1ccc(O)c(O)c1O	26	-14	-5	18	-4	nt
Cc1cc(C)c(CN2CCN(C(=O)Cn3cnc4c(NCc5ccccc5)ncnc43)CC2)c(C)c1	9	92*	10	nt	nt	12
